Laboratory results reported in PubChem BioAssay (NCATS).
Records with an inconclusive call do not appear. Active and inactive are the calls of the source. Unless noted, the call rests on the fitted dose curve; in most records, active means well fitted curve in the direction sought with a large enough effect; inconclusive means small, poorly fitted or top-dose-only effect, or another doubt; inactive means no such curve, though single readings can be large; an effect the other way counts as inactive or inconclusive.

Key:
[1] = biological target: Cytochrome P450 1A2 (Homo sapiens) (UniProt P05177); test: p450-cyp1a2 (AID 410; calls by dose curve; further: potency means the concentration at half of the fitted maximal effect)
Cytochrome P450 1A2 (Homo sapiens), sequence (P05177 whole entry, looked up): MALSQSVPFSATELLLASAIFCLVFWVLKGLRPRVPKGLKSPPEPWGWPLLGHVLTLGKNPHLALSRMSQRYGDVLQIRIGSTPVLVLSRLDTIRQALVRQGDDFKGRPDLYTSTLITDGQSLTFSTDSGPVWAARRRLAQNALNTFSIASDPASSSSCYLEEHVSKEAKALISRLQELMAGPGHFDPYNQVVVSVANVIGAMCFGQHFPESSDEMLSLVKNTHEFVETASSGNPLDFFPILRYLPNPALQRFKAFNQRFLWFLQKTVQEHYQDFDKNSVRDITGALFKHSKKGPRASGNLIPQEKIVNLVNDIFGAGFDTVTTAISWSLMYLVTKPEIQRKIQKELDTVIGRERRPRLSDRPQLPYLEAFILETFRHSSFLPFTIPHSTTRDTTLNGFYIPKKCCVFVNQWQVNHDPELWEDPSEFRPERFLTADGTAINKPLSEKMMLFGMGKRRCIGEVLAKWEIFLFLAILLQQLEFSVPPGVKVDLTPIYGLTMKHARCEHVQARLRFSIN
Summary of the method: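 Luminescent readout of luciferin formed from Luciferin-ME by human CYP1A2; data normalized against complete inhibition by 57 uM furafylline. Enzyme 20nM, substrate 100uM at Km, 100mM KPO4 buffer, 60 min reaction at room temperature.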

[2] = biological target: Glucocorticoid receptor (Homo sapiens) (UniProt P04150); test: GR-GFP Redistribution (AID 450;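 active means compounds whose dose series gives a full or clear partial fitted curve of increased nuclear translocation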; further: potency means the concentration at half of the fitted maximal effect)
Glucocorticoid receptor (Homo sapiens), sequence (P04150 whole entry, looked up, the tested form may be a part): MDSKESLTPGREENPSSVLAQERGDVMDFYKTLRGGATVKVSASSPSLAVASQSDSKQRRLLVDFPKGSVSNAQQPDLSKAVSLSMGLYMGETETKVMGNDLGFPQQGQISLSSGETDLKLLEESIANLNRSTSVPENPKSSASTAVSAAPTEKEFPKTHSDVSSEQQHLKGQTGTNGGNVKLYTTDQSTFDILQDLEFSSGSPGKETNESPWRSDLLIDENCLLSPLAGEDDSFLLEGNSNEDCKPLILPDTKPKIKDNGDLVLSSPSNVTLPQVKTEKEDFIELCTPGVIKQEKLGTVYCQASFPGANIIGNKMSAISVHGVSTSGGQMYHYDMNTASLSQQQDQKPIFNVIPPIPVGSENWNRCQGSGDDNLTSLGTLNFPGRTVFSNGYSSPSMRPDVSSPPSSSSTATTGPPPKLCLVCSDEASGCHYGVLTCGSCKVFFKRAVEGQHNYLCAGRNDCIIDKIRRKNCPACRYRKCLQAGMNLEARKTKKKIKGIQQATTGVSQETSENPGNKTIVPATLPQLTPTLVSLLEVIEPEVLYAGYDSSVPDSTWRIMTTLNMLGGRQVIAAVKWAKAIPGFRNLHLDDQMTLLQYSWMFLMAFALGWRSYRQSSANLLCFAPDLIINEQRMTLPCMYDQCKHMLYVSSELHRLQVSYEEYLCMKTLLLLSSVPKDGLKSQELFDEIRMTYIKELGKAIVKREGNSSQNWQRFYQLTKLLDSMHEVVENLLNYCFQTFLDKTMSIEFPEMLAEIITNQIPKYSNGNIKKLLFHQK

[3] = biological target: Glucocorticoid receptor (Homo sapiens) (UniProt P04150); test: GR-EFC Redistribution (AID 451; calls by dose curve; further: potency means the concentration at half of the fitted maximal effect); conditions: CHO-K1 GR-EFC translocation, beta-gal luminescence, 2 h
Summary of the method: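 CHO-K1 cells stably expressing nuclear-localized β-gal enzyme acceptor and GR fused C-terminally to the enzyme donor fragment; ligand-driven nuclear translocation restores β-gal by complementation. Compounds titrated up to 46 uM final, 2 h at 37 °C; luminescence read.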

[4] = biological target: Mitogen-activated protein kinase 10 (Mus musculus) (UniProt Q61831); test: JNK3 AlphaScreen Assay (AID 530; active means well fitted curve in either direction with a large enough effect, not every such curve was filed as active;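 further: kinase came from lysate of stimulated human HepG2 cells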; further: potency means the concentration at half of the fitted maximal effect)
Summary of the method: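 Inhibitors reduce antibody binding to phosphorylated biotin-cJun, lowering AlphaScreen luminescence. Lysates from HepG2 cells pre-activated by IL-1beta plus TNF-alpha supplied JNK3; compounds were titrated.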

[5] = biological target: Cytochrome P450 3A4 (Homo sapiens) (UniProt P08684); test: qHTS Assay for Activators of Cytochrome P450 3A4 (AID 885); further: nearly all actives have a fitted effect of over 65% in size
Cytochrome P450 3A4 (Homo sapiens), sequence (P08684 whole entry, looked up): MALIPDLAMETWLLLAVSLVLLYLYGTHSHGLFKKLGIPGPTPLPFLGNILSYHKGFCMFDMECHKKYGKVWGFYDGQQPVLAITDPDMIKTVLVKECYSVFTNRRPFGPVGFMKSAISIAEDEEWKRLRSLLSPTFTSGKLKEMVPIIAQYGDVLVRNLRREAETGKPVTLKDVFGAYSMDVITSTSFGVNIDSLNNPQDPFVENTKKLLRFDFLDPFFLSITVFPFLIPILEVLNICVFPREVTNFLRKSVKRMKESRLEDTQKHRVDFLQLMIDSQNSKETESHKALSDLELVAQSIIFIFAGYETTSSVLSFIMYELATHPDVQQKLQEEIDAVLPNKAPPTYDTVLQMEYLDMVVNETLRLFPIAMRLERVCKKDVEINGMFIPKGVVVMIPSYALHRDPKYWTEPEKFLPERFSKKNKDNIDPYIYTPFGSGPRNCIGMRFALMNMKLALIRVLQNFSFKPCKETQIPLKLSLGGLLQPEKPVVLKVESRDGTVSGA
Summary of the method: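 Quantitative HTS format: compounds preincubated with 20nM human CYP3A4 and Luciferin-PPXE substrate at KM, reaction started by NADPH regeneration, stopped after 60 min, luciferase luminescence read 20 min later.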

[6] = biological target: Cytochrome P450 2D6 (Homo sapiens) (UniProt P10635); test: qHTS Assay for Inhibitors and Substrates of Cytochrome P450 2D6 (AID 891); further: nearly all actives have a fitted effect of over 60% in size; further: potency means the concentration at half of the fitted maximal effect
Cytochrome P450 2D6 (Homo sapiens), sequence (P10635 whole entry, looked up): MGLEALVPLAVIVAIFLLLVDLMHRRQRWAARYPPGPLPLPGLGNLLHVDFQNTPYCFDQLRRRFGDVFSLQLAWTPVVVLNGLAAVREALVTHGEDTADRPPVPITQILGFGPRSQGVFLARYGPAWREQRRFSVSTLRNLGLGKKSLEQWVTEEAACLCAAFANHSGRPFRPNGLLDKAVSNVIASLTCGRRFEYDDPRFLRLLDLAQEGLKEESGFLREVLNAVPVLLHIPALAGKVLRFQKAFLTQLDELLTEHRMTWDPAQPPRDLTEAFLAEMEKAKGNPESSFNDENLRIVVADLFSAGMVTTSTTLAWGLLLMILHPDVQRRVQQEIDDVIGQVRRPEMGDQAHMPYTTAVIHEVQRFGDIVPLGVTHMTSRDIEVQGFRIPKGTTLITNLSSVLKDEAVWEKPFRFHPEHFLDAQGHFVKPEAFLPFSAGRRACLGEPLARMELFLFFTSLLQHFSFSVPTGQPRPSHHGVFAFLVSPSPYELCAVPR
Summary of the method: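 Human CYP2D6 (5 nM) with 30 uM Luciferin-ME EGE (at Km) in 100 mM KPO4, compound preincubated 10 min, then NADPH regeneration system for 60 min at room temperature. Luciferin read by luminescence; normalized to 1.43 uM quinidine.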

[7] = biological target: Cytochrome P450 2C19 (Homo sapiens) (UniProt P33261); test: qHTS Assay for Inhibitors and Substrates of Cytochrome P450 2C19 (AID 899); further: nearly all actives have a fitted effect of over 60% in size; further: potency means the concentration at half of the fitted maximal effect
Cytochrome P450 2C19 (Homo sapiens), sequence (P33261 whole entry, looked up): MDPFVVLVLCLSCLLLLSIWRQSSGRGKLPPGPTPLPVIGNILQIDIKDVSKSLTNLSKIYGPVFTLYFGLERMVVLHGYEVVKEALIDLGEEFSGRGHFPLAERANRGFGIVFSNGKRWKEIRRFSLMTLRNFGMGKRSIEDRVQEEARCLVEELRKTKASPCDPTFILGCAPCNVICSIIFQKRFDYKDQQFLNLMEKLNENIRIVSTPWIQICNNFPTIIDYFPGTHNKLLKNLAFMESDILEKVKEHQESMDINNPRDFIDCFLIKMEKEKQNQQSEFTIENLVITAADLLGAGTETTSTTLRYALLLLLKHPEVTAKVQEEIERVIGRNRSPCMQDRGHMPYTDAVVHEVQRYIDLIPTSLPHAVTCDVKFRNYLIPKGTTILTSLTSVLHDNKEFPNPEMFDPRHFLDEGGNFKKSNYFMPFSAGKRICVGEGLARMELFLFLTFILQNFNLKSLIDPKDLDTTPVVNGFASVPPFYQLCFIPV
Summary of the method: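 NADPH-dependent conversion of Luciferin-H EGE (10uM, at KM) by 5nM enzyme in 50mM KPO4, 60 min at 37C following 10 min compound preincubation. Stopped with luciferin detection buffer; luminescence read after 20 min.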

[8] = biological target: DNA dC->dU-editing enzyme APOBEC-3G (Homo sapiens) (UniProt Q9HC16); test: qHTS for inhibitors of Vif-A3G interactions: Validation (AID 588379)
DNA dC->dU-editing enzyme APOBEC-3G (Homo sapiens), sequence (Q9HC16 whole entry, looked up): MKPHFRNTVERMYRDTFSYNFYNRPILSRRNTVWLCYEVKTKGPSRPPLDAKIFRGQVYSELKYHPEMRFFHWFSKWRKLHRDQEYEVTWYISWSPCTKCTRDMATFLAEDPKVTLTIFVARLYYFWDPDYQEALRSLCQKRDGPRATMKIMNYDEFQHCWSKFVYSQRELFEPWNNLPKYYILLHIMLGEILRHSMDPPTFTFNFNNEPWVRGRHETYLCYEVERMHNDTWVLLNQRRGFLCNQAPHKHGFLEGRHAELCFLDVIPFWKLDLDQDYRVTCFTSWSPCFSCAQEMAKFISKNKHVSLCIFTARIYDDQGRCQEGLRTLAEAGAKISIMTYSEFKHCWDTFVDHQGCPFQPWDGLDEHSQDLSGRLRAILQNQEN
Summary of the method: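 HeLa cells stably expressing Vif and A3G-eYFP, 700 cells/well, incubated overnight at 37 deg C, then exposed to compound overnight at 37 deg C. Inhibition of Vif-mediated degradation read as increased yellow fluorescence (Ex 488/Em 500-530) by laser-scanning cytometry.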

[9] = biological target: 3',5'-cyclic-AMP phosphodiesterase 4B (Homo sapiens) (UniProt Q07343); test: qHTS Assay for Inhibitors of PDE-IV (AID 607; active means well fitted activation curve with a large enough effect in the main read-out, with a control signal flat, not every such curve was filed as active)
3',5'-cyclic-AMP phosphodiesterase 4B (Homo sapiens), sequence (Q07343 whole entry, looked up): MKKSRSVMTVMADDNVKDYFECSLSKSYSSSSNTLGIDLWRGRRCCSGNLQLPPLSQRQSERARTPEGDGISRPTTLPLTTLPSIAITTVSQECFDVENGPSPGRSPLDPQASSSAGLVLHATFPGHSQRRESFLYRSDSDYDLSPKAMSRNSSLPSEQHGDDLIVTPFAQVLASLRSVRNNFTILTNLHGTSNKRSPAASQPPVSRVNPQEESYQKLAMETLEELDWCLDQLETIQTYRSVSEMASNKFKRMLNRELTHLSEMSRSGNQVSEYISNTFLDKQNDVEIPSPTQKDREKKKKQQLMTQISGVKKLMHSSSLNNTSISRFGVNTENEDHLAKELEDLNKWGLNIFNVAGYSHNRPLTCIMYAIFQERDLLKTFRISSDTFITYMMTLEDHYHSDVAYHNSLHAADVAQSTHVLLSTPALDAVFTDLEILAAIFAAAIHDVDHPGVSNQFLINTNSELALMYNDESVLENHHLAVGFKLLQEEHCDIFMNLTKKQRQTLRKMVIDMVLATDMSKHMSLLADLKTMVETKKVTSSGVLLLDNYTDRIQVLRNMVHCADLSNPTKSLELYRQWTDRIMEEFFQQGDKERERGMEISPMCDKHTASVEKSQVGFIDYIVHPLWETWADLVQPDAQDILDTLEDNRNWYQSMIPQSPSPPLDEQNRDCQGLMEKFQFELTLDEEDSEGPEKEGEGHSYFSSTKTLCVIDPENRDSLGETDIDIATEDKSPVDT
Summary of the method: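 Live HEK293 cells with a modified cyclic nucleotide-gated (CNG) channel report intracellular cAMP via membrane-potential dye fluorescence (ex 535/em 590 nm). Endogenous PDE-IV was targeted. Compounds were tested at up to 22.9 uM final; RO 20-1724 100 uM served as control.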

[10] = biological target: Cytochrome P450 2C9 (Homo sapiens) (UniProt P11712); test: qHTS Assay for Inhibitors and Substrates of Cytochrome P450 2C9 (AID 883); further: nearly all actives have a fitted effect of over 60% in size; further: potency means the concentration at half of the fitted maximal effect
Cytochrome P450 2C9 (Homo sapiens), sequence (P11712 whole entry, looked up): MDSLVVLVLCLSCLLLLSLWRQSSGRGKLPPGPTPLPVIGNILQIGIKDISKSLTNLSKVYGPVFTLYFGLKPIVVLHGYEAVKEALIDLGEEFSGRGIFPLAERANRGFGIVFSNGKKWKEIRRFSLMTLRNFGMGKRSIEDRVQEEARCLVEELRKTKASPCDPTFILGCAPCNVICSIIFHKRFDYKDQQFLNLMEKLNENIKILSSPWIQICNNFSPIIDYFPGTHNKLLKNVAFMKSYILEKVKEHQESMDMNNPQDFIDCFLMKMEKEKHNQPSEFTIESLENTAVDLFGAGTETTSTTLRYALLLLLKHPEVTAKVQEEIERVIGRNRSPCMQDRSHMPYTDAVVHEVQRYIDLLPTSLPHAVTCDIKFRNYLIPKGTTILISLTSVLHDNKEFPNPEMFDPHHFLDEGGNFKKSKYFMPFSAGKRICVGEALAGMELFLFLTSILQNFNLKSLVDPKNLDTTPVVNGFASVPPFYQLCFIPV
Summary of the method: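 A luminogenic readout tracked human CYP2C9 (10nM) converting deoxyluciferin (100uM, at KM) in 25mM KPO4 during 60 min at 37C with regenerated NADPH. Values normalized to 57uM sulphaphenazole as complete inhibition.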

[11] = biological target: Cytochrome P450 3A4 (Homo sapiens) (UniProt P08684); test: qHTS Assay for Inhibitors and Substrates of Cytochrome P450 3A4 (AID 884); further: potency means the concentration at half of the fitted maximal effect; nearly all actives have a fitted effect of over 50% in size
Summary of the method: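 20 nM human CYP3A4 with 25 uM Luciferin-PPXE (at KM) in 200 mM KPO4, preincubated 10 min with compound; NADPH regeneration started a 60 min RT reaction. Luciferin detected by luminescence, normalized to 57 uM ketoconazole as full inhibition.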

[12] = biological target: Luciferin 4-monooxygenase (Photinus pyralis) (UniProt P08659); test: Biochemical firefly luciferase enzyme assay for NPC (AID 624030);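 further: purified P. pyralis luciferase at 10 nM with luciferin and ATP substrate; series mostly up to about 59 µM; nearly all actives have a fitted effect of over 70% in size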
Luciferin 4-monooxygenase (Photinus pyralis), sequence (P08659 whole entry, looked up): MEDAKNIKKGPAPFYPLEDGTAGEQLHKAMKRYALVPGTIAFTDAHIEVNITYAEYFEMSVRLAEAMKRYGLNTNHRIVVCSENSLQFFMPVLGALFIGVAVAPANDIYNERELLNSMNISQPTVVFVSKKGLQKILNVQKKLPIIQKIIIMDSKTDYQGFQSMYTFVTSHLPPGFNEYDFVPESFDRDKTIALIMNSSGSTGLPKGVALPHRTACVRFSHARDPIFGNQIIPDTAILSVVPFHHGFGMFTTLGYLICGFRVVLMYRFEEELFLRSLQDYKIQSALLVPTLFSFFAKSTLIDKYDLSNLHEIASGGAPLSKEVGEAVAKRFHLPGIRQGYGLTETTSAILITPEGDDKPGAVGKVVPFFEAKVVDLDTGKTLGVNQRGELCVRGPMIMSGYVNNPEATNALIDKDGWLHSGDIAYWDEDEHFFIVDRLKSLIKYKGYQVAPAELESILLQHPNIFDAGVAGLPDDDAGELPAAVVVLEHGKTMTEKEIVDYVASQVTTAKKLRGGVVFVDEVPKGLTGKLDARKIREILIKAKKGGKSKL
Summary of the method: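 Counter-screen for direct inhibition of the luciferase enzyme by approved-drug library compounds, run at 10 nM enzyme in 50 mM Tris acetate (final). Luminescence was read within 5 min of enzyme-buffer addition and normalized to PTC124 versus DMSO (0%).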

[13] = biological target: Ubiquitin carboxyl-terminal hydrolase 1 (Homo sapiens) (UniProt O94782); test: Inhibitors of USP1/UAF1: Pilot qHTS (AID 504865);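 further: rhodamine fluorescence freed from ubiquitin-rhodamine substrate followed over time; top concentration of the series differs between compounds; nearly all actives have a fitted effect of over 35% in size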
Summary of the method: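 Enzyme-free wells gave the negative control, while test wells held 1nM USP1/UAF1 preincubated with compound for 15 min at room temperature. Ub-Rho at 150nM final started the reaction, and fluorescence at 480/540 nm was recorded kinetically.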

Measured: Potency

COc1ccc(-c2cc(=O)c3ccc(O)cc3o2)cc1
active: [1] 0.158 µM | [7] 3.16 µM
inactive: [2] > 46 µM | [3] > 46 µM | [4] | [5] | [6] | [8]

Cn1ccc(O)c(C#N)c1=O
inactive: [1] | [2] > 46 µM | [3] > 46 µM | [4] | [9] | [10] | [6] | [7] | [8]

COc1cc2c(cc1OC)-c1c(OC)c(OC)cc3ccnc(c13)C2=O
active: [1] 0.0794 µM | [11] 2.51 µM
inactive: [2] > 46 µM | [3] > 46 µM | [4] | [5] | [8]

CC(=O)O[C@H]1CC[C@@]2(C)[C@@H](CC[C@@]3(C)[C@H]2C(=O)C=C2[C@H]4C[C@](C)(C(=O)OCCN5CCCCC5)CC[C@]4(C)CC[C@@]23C)C1(C)C
inactive: [1] | [2] > 46 µM | [3] > 46 µM | [4] | [9] | [10] | [6] | [7]

CC(=O)O[C@@H]1CC[C@]2(C)[C@H]3CC[C@]4(C)[C@H](C[C@H]5CCCC[C@@]54C(C)=O)[C@@H]3CC(=O)[C@@]2(O)C1
active: [1] 20 µM
inactive: [2] > 46 µM | [3] > 46 µM | [4] | [9]

CN1CCc2cc3c(cc2C(=O)Cc2ccc4c(c2C1)OCO4)OCO3
inactive: [2] > 46 µM | [3] > 46 µM | [4] | [10] | [5] | [8]
active: [1] 39.8 µM | [6] 0.0501 µM | [7] 10 µM

COc1ccc2c(=O)cc(-c3ccccc3)oc2c1O
inactive: [2] > 46 µM | [3] > 46 µM | [4] | [9] | [5] | [6] | [8]
active: [1] 0.0158 µM | [10] 15.8 µM | [7] 5.01 µM

O=c1cc(-c2ccccc2O)oc2cc(O)cc(O)c12
inactive: [2] > 46 µM | [3] > 46 µM | [4] | [9] | [5] | [8]
active: [1] 0.251 µM | [10] 5.01 µM | [11] 3.98 µM | [7] 3.98 µM

CC1(C)[C@@H](O)CC[C@@]2(C)[C@H]1CC[C@]1(C)[C@H]2C(=O)C=C2[C@@H]3C[C@@](C)(C(=O)O)CC[C@]3(C)CC[C@@]21C
inactive: [1] | [2] > 46 µM | [3] > 46 µM | [4] | [9] | [10] | [6] | [7]

O=c1cc(-c2ccccc2O)oc2c1ccc1ccccc12
active: [1] 0.501 µM
inactive: [2] > 46 µM | [3] > 46 µM | [4] | [9] | [10] | [5] | [6] | [8]

COc1ccc2c(=O)cc(-c3ccc(O)cc3)oc2c1
active: [1] 0.0794 µM | [10] 6.31 µM | [11] 3.16 µM
inactive: [2] > 46 µM | [3] > 46 µM | [4] | [9] | [5] | [8]

COc1ccccc1-c1cc(=O)c2cc(O)ccc2o1
active: [1] 0.2 µM | [7] 0.398 µM
inactive: [2] > 46 µM | [3] > 46 µM | [4] | [10] | [5] | [8]

CC(=O)Oc1cc(OC(C)=O)c2c(=O)cc(-c3ccc(OC(C)=O)c(OC(C)=O)c3)oc2c1
active: [1] 3.16 µM | [4] 10 µM
inactive: [2] > 46 µM | [3] > 46 µM | [9] | [10] | [5] | [6] | [7] | [8]

COc1cc(O)c2c(=O)cc(-c3ccccc3)oc2c1
active: [1] 0.0251 µM | [11] 10 µM | [7] 0.398 µM
inactive: [2] > 46 µM | [3] > 46 µM | [4] | [5] | [6] | [8]

CC(C)OC(=O)c1cc2c(OC[C@@H](O)CNC(C)(C)C)cccc2[nH]1
inactive: [2] > 46 µM | [3] > 46 µM | [4] | [8] | [12]
active: [1] 31.6 µM

COc1cccc(-c2cc(=O)c3cc(O)ccc3o2)c1
active: [1] 1.58 µM | [11] 15.8 µM
inactive: [2] > 46 µM | [3] > 46 µM | [4] | [9] | [5] | [6] | [8]

COc1cc2ccc(=O)oc2c(O)c1OCC=C(C)C
inactive: [2] > 46 µM | [3] > 46 µM | [4] | [9] | [5] | [8]
active: [1] 1.58 µM | [7] 10 µM

COc1cc(C(=O)O[C@@H]2CC(C)=CC[C@@]3(C)CC[C@](O)(C(C)C)[C@H]23)ccc1O
active: [1] 15.8 µM | [10] 15.8 µM
inactive: [2] > 46 µM | [3] > 46 µM | [4] | [9]

Cc1ccc(C[C@H](Cc2nc3ccccc3[nH]2)c2nc3ccccc3[nH]2)cc1
inactive: [2] > 46 µM | [3] > 46 µM | [4] | [9]
active: [1] 3.98 µM | [10] 12.6 µM | [6] 0.0794 µM

Nc1ccccc1C(=O)C[C@@H](N)C(=O)O
inactive: [1] | [2] > 46 µM | [3] > 46 µM | [4] | [9] | [10] | [6]

C=C(CO)[C@H]1Cc2c(ccc3c2O[C@H]2COc4cc(OC)c(OC)cc4[C@@H]2C3=O)O1
inactive: [1] | [2] > 46 µM | [3] > 46 µM | [4] | [9] | [10] | [6]

COc1ccccc1-c1oc2ccccc2c(=O)c1OC
inactive: [2] > 46 µM | [3] > 46 µM | [4] | [5] | [6] | [8]
active: [1] 0.2 µM | [10] 25.1 µM

O[C@@H]1[C@@H]2c3cc4c(cc3CN3CCC(=C[C@@H]1O)[C@H]23)OCO4
active: [1] 15.8 µM
inactive: [2] > 20.6 µM | [3] > 20.6 µM | [4] | [9] | [13]

COc1cccc2oc(-c3ccc(O)cc3)cc(=O)c12
active: [1] 0.398 µM | [10] 12.6 µM | [11] 15.8 µM
inactive: [2] > 46 µM | [3] > 46 µM | [4] | [5] | [8]

O=C(/C=C\c1ccc(O)c(O)c1)O[C@H]1C[C@@](O)(C(=O)O)C[C@H](O)[C@@H]1O
inactive: [1] | [2] > 46 µM | [3] > 46 µM | [4] | [9] | [10] | [6]

O=c1c(O)c(-c2ccc(O)cc2)oc2ccc(O)cc12
inactive: [2] > 46 µM | [3] > 46 µM | [4] | [9] | [5] | [6] | [8]
active: [1] 0.2 µM

O=c1c(O)c(-c2ccc(O)cc2)oc2cc(O)ccc12
active: [1] 0.1 µM | [10] 10 µM | [7] 15.8 µM
inactive: [2] > 46 µM | [3] > 46 µM | [4] | [9] | [5] | [8]
